Inconclusive results are not listed. Activity calls are given as the source filed them. Unless noted, the call rests on the fitted dose curve; in most records, active means well fitted curve in either direction with a large enough effect (not every such curve was filed as active); inconclusive means small, poorly fitted or top-dose-only effect, or another doubt; inactive means flat fitted curve, though single readings scatter.
Tests used:
[1] = target: Lysosomal acid glucosylceramidase (Homo sapiens) (UniProt P04062); test: Glucocerebrosidase-p2 (AID 348; in the data active means potency below about 10 µM; further: potency means the concentration at half of the fitted maximal effect); details: purified GBA, blue fluorogenic substrate, 40 min
Chain of Lysosomal acid glucosylceramidase (Homo sapiens) (P04062 whole entry, looked up): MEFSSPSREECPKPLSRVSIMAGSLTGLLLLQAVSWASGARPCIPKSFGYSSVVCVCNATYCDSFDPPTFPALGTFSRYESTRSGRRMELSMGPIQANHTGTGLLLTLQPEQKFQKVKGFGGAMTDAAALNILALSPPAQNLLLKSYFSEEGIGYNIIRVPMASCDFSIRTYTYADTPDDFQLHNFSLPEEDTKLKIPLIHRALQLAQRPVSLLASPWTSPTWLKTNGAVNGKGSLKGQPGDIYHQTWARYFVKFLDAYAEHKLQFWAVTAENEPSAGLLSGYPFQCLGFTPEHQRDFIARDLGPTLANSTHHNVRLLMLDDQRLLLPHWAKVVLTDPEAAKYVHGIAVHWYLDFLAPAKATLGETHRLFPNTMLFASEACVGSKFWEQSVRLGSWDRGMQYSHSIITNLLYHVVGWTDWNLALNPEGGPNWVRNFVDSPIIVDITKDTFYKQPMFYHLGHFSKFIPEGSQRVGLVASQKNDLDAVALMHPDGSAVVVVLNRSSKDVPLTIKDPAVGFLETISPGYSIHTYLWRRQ
Method in brief: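 Normal human glucocerebrosidase (0.2 nM) with blue fluorogenic substrate (80 uM final) in citrate/phosphate pH 5.9 with 10mM sodium taurocholate, 0.01% tween-20; 40 min RT, NaOH/glycine stop; fluorescence Ex 365/Em 440; AC50 from a titration from 0.6 nM upwards.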

[2] = AP1 Signaling Pathway (AID 357); details: ME-180 AP-1-bla reporter, EGF-induced, beta-lactamase ratio, 5 h; at 7.69 µM (top of the series) unless noted; further: on the % scale 0 is the no-effect control and ±100 the full control effect
Method in brief: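 ME-180 cells with beta-lactamase reporter under AP-1 response element, stimulated with EC50 EGF; compounds tested in titration series, 5 h at 37 °C. CCF4 substrate added 2.5 h at room temperature; 460/530 nm emission ratio gave %activity and AC50.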

[3] = target: Cytochrome P450 1A2 (Homo sapiens) (UniProt P05177); test: p450-cyp1a2 (AID 410; calls by dose curve; further: potency means the concentration at half of the fitted maximal effect;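 on activity change, negative = inhibition: -100% = full effect of reference inhibitor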); details: recombinant CYP1A2, luciferin-ME demethylation, luminescence; series mostly up to 57 µM
Chain of Cytochrome P450 1A2 (Homo sapiens) (P05177 whole entry, looked up): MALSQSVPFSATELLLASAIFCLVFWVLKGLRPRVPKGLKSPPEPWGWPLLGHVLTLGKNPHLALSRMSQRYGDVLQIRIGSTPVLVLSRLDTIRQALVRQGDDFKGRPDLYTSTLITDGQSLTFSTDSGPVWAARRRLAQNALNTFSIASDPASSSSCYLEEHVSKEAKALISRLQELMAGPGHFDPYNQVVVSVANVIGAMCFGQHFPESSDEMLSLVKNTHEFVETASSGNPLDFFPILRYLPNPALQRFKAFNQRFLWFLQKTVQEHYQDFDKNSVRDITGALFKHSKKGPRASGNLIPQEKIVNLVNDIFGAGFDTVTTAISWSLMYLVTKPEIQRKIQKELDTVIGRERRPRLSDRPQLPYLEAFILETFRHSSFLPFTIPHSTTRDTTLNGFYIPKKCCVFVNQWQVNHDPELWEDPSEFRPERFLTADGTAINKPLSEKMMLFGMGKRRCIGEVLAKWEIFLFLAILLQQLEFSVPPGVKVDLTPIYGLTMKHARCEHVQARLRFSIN
Method in brief: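 O-Demethylation of luciferin 6' methyl ether by human CYP1A2 is monitored as luciferase luminescence. Substrate sits at Km (100uM); enzyme is 20nM. Values are scaled to 57 uM furafylline as maximal inhibition.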

[4] = Stat Signaling Pathway (AID 446); details: ME-180 (cervical carcinoma) SIE beta-lactamase reporter, IL-6 stimulated, 5 h; at 7.69 µM (top of the series) unless noted;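 further: ME-180 cervical cancer cells given 40 pM IL-6 alongside compound; SIE-controlled beta-lactamase reporter measured as 460/530 nm FRET emission ratio; on the % scale 0 is the no-effect control and ±100 the full control effect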
Method in brief: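 Compound effects on IL-6-induced STAT reporter activity were measured in ME-180 cells. After overnight culture, cells were co-treated with 40 pM IL-6 for 5 hrs before beta-lactamase substrate loading at room temperature.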

[5] = target: Glucocorticoid receptor (Homo sapiens) (UniProt P04150); test: GR-EFC Redistribution (AID 451; calls by dose curve; further: potency means the concentration at half of the fitted maximal effect); details: CHO-K1 GR-EFC translocation, beta-gal luminescence, 2 h
Chain of Glucocorticoid receptor (Homo sapiens) (P04150 whole entry, looked up, the tested form may be a part): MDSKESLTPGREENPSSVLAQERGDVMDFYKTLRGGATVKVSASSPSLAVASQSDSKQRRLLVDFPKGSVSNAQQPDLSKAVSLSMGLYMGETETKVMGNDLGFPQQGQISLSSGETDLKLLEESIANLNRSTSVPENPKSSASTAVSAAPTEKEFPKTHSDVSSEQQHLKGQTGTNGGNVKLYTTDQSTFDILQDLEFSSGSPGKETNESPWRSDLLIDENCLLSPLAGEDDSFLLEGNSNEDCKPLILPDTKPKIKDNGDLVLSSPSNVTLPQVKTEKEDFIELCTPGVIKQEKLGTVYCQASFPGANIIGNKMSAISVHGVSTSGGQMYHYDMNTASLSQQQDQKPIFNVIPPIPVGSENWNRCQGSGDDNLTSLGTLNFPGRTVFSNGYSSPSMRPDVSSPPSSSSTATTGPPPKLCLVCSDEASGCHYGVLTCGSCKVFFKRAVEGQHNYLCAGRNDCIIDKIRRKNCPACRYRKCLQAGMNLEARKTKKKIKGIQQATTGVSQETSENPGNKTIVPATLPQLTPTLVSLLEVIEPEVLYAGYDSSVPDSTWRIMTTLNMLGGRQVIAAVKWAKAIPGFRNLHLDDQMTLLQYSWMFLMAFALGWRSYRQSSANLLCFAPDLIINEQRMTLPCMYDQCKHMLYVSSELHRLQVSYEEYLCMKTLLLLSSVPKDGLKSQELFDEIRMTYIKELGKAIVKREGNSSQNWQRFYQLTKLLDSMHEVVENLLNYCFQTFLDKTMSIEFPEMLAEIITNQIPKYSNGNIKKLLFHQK
Method in brief: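 Translocation of GR-ED fusion to nuclear EA restores b-gal, read by luminescence after 1 h room-temperature detection. Engineered CHO-K1 biosensor cells, 1,000/well, exposed 2 h at 37 C to titrations up to 46 uM final.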

[6] = target: Mitogen-activated protein kinase 10 (Mus musculus) (UniProt Q61831); test: JNK3 AlphaScreen Assay (AID 530); details: JNK3 lysate, c-Jun phosphorylation; series mostly up to 57.1 µM;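 further: kinase came from lysate of stimulated human HepG2 cells; signal reports phosphorylation of biotinylated GST-cJun 1-79 at Ser73 with 10 µM ATP; on the % scale 0 is the no-effect control and ±100 the full control effect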
Method in brief: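 qHTS titrations with 15 min compound pre-incubation before adding ATP (10 uM final). Read-out: AlphaScreen of Ser73-phosphorylated biotin-GST-cJun using HepG2 lysate JNK3 activated by IL-1β and TNFα.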

[7] = target: 3',5'-cyclic-AMP phosphodiesterase 4B (Homo sapiens) (UniProt Q07343); test: qHTS Assay for Inhibitors of PDE-IV (AID 607; active means well fitted activation curve with a large enough effect in the main read-out, with a control signal flat, not every such curve was filed as active; further: % of control where 0% means no effect); details: HEK293 ACTOne CNG channel cells, membrane potential fluorescence; series mostly up to 22.9 µM
Chain of 3',5'-cyclic-AMP phosphodiesterase 4B (Homo sapiens) (Q07343 whole entry, looked up): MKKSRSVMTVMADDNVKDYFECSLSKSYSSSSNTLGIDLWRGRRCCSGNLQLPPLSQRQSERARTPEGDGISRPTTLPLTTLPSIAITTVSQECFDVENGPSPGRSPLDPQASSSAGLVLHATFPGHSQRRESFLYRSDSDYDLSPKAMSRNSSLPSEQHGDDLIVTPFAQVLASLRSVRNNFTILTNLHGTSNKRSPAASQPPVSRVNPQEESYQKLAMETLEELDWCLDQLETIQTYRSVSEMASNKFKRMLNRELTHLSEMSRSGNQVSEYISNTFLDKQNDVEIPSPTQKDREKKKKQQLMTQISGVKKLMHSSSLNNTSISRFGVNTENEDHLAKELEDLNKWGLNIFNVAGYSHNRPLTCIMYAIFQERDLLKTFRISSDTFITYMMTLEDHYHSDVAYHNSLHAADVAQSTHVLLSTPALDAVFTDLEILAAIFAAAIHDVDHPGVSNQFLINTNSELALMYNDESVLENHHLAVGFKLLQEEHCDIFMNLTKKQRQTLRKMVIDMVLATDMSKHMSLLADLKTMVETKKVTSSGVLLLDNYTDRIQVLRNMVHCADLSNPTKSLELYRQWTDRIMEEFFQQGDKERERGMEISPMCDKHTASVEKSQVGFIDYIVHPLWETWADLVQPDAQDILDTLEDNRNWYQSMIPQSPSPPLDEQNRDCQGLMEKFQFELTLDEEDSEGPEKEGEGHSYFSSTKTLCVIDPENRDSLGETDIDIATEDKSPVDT
Method in brief: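 ACTOne HEK293 cells carry a modified cAMP-gated CNG channel and express endogenous PDE4; plated 1000 cells/well, compounds up to 22.9 uM final. Membrane-potential dye fluorescence (ex 535/em 590) was read; parental cells received 10 uM forskolin + 100 uM RO 20-1724.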

[8] = qHTS Assay for Lipid Storage Modulators (AID 1519; calls by dose curve); details: Drosophila S3 cells, BODIPY lipid droplet/cell ratio, laser cytometry, cells loaded with oleic acid; for activity change, negative = inhibition: at 57.5 µM (top of the series)
Method in brief: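 Cells seeded at 5,000 per well were treated with compounds over a concentration series and loaded with oleic acid (400 uM, as added). Lipid droplet fluorescence (488 nm excitation, 500-530 nm channel) was read by laser-scanning cytometry and normalized to 20 uM Triacsin C.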

[9] = NFAT Signaling Pathway (AID 444); details: Jurkat NFAT-bla M1, carbachol, beta-lactamase ratio, 5 h; at 7.69 µM (top of the series) unless noted;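 further: carbachol stimulus at about its EC50 of 1 µM final; on the % scale 0 is the no-effect control and ±100 the full control effect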
Method in brief: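 Read-out: CCF4 FRET ratio (460 nm/530 nm) after 1 h RT dye loading, used for %activity and AC50 from titration series. Cells: Jurkat NFAT-β-lactamase/M1 line, treated with compound plus 1 uM carbachol for 5 h, 37 °C.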

[10] = target: Ubiquitin carboxyl-terminal hydrolase 1 (Homo sapiens) (UniProt O94782); test: Inhibitors of USP1/UAF1: Pilot qHTS (AID 504865; active means well fitted inhibition curve with a large enough effect; further: nearly all actives have a fitted effect of over 35% in size; further: potency means the concentration at half of the fitted maximal effect); details: purified USP1/UAF1, Ub-rhodamine cleavage fluorescence; series mostly up to 54.9 µM
Chain of Ubiquitin carboxyl-terminal hydrolase 1 (Homo sapiens) (O94782 whole entry, looked up): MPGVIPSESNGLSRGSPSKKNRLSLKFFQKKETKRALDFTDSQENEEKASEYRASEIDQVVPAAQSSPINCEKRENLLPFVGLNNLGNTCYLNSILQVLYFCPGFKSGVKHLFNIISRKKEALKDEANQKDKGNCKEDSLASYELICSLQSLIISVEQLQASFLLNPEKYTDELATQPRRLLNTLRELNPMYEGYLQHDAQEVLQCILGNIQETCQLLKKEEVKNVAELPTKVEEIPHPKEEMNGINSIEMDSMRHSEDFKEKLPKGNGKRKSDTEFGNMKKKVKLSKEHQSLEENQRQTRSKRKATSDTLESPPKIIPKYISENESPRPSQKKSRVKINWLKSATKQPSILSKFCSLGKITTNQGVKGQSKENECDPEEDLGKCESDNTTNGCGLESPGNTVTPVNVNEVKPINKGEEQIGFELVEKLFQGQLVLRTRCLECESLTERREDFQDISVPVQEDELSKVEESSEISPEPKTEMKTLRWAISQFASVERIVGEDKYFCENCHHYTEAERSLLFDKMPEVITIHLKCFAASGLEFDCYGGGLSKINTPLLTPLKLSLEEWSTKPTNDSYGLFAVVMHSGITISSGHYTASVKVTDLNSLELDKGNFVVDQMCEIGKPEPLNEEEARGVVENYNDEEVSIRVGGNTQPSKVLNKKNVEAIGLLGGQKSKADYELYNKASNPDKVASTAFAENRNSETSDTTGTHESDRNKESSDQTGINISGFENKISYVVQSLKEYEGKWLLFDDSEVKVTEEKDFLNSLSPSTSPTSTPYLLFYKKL
Method in brief: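 Deubiquitinase activity followed as kinetic rhodamine fluorescence release from 150 nM Ub-Rho. 1 nM USP1/UAF1 with compound, after 15 min room-temperature preincubation, in HEPES pH 7.8 buffer containing TCEP, EDTA, BSA and Tween-20.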

[11] = target: Glucocorticoid receptor (Homo sapiens) (UniProt P04150); test: GR-GFP Redistribution (AID 450;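 active means compounds whose dose series gives a full or clear partial fitted curve of increased nuclear translocation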; further: potency means the concentration at half of the fitted maximal effect); details: U2OS GR-GFP nuclear translocation, laser cytometry, 2 h
[12] = measured here: cell count channel max response
[13] = measured here: lipid channel max response

Compound	Potency [1]	activity change, negative = inhibition [2]	Potency [3]	activity, negative = inhibition [4]	Potency [5]	Potency [6]	Potency [7]	activity change, negative = inhibition [8]	max response [8, 12] [%]	max response [8, 13] [%]	activity change, negative = inhibition [9]	Potency [10]	Potency [11]
FC(F)(F)c1cc(CN2CC[C@@]3(CCCNC3)C2)cc(C(F)(F)F)c1	> 11.4 µM (inactive)	7.88% (inactive)	inactive	4.03% (inactive)	> 46 µM (inactive)	inactive	inactive	1.16% (inactive)	8.55	10.6	–	–	–
c1ccc(-c2ccc(N3CC[C@@]4(CCCNC4)C3)cc2)cc1	> 11.4 µM (inactive)	16.6% (inactive)	12.6 µM (active)	–	> 46 µM (inactive)	inactive	inactive	4.33% (inactive)	9.08	15.2	10.5% (inactive)	–	–
N#Cc1ccccc1-c1cncnc1NCc1cccnc1	> 11.4 µM (inactive)	-25.2% (inactive)	0.0631 µM (active)	–	> 46 µM (inactive)	inactive	inactive	4.31% (inactive)	7.61	12.5	5.72% (inactive)	inactive	–
CS(=O)(=O)Nc1cccc(-c2nc(N3CCNCC3)c3ccccc3n2)c1	> 11.4 µM (inactive)	5.71% (inactive)	20 µM (active)	2.63% (inactive)	> 46 µM (inactive)	inactive	inactive	5.5% (inactive)	12.3	18.5	–	inactive	> 46 µM (inactive)
COc1cccc(-c2nc(N3CCNCC3)c3ccccc3n2)c1	> 11.4 µM (inactive)	21.6% (inactive)	–	-3.15% (inactive)	> 46 µM (inactive)	inactive	inactive	5.82% (inactive)	-17.6	-11.1	-0.232% (inactive)	inactive	> 46 µM (inactive)
Cc1nc2cnc(N(C)C)nc2n(Cc2cccs2)c1=O	> 11.4 µM (inactive)	-12% (inactive)	1.26 µM (active)	-2.49% (inactive)	> 46 µM (inactive)	inactive	–	3.99% (inactive)	10.1	16.8	–	–	> 9.22 µM (inactive)
Cc1ccccc1-c1cncnc1NCCN1CCOCC1	> 11.4 µM (inactive)	24.4% (inactive)	15.8 µM (active)	7.48% (inactive)	> 46 µM (inactive)	inactive	inactive	4.31% (inactive)	0.273	3.28	–	inactive	> 46 µM (inactive)
CN1CCN(c2ncc3ncc(=O)n(Cc4cccs4)c3n2)CC1	> 11.4 µM (inactive)	-18.1% (inactive)	3.98 µM (active)	-10.9% (inactive)	> 46 µM (inactive)	inactive	inactive	4.27% (inactive)	26.8	33.1	–	–	> 9.22 µM (inactive)
Cc1noc(C)c1C(=O)N1CCC[C@@]2(CCN(Cc3cc(C(F)(F)F)cc(C(F)(F)F)c3)C2)C1	> 11.4 µM (inactive)	1.15% (inactive)	inactive	1.36% (inactive)	> 46 µM (inactive)	inactive	inactive	4.37% (inactive)	12.5	19.6	14.8% (inactive)	–	–
COc1ccccc1-c1nccc(NCc2cccc(C)c2)n1	> 11.4 µM (inactive)	-2.08% (inactive)	0.631 µM (active)	–	> 46 µM (inactive)	inactive	–	-4.4% (inactive)	-19.8	-23.8	-5.48% (inactive)	22.4 µM (active)	–
O=C(c1cnccn1)N1CCC2(CCCN(c3cccc(-c4ccccc4)c3)C2)CC1	> 11.4 µM (inactive)	-16.1% (inactive)	20 µM (active)	-8.34% (inactive)	> 46 µM (inactive)	inactive	–	-1.76% (inactive)	20.5	18.4	5.03% (inactive)	–	–
O=C(c1cc(C(F)(F)F)cc(C(F)(F)F)c1)N1CCC2(CC1)CCN(c1ncccn1)CC2	> 11.4 µM (inactive)	-11.6% (inactive)	inactive	-7.73% (inactive)	> 46 µM (inactive)	inactive	–	3.41% (inactive)	13.8	23.2	28.8% (inactive)	–	–
O=C(Nc1cccc(F)c1)N1CCCC2(CCN(C(=O)c3cc(C(F)(F)F)cc(C(F)(F)F)c3)CC2)C1	> 11.4 µM (inactive)	-25.5% (inactive)	12.6 µM (active)	-17.6% (inactive)	–	inactive	–	0.997% (inactive)	12.9	17.1	–	–	–
COc1ccccc1CN1CC[C@@]2(CCCN(C(=O)c3ccco3)C2)C1	> 11.4 µM (inactive)	-2.43% (inactive)	–	-8.66% (inactive)	> 46 µM (inactive)	inactive	–	1.52% (inactive)	4.46	8.6	-21.8% (inactive)	–	–
COc1ccc(C(=O)N2CCC3(CC2)CN(c2ccccn2)C3)cc1	> 11.4 µM (inactive)	3.74% (inactive)	–	-24.1% (inactive)	> 46 µM (inactive)	inactive	inactive	6.8% (inactive)	15.9	29.6	-14.4% (inactive)	–	–
CN(C)Cc1ccccc1-c1ccc2ncnc(NCc3cccs3)c2c1	> 11.4 µM (inactive)	4.22% (inactive)	–	-19.4% (inactive)	> 46 µM (inactive)	inactive	–	7.62% (inactive)	-0.921	6.51	-20.1% (inactive)	inactive	> 46 µM (inactive)
CC(C)NC(=O)N1CC2(CCN(C(=O)c3cccn3C)CC2)C1	> 11.4 µM (inactive)	-10.8% (inactive)	–	4.27% (inactive)	> 46 µM (inactive)	inactive	inactive	2.27% (inactive)	10.2	15.6	-17.2% (inactive)	–	–
O=S(=O)(c1ccccc1)N1CCC2(CCN(c3ccncc3)CC2)CC1	> 11.4 µM (inactive)	2.08% (inactive)	–	1.98% (inactive)	> 46 µM (inactive)	inactive	inactive	3.52% (inactive)	9.97	17	–	–	–
CN(C)C(=O)c1ccc(-c2nc(NCc3cccnc3)c3ccccc3n2)cc1	> 11.4 µM (inactive)	–	10 µM (active)	–	> 46 µM (inactive)	inactive	inactive	8.76% (inactive)	17	24.6	9.73% (inactive)	inactive	> 46 µM (inactive)
O=C(Nc1ccccc1)N1CCCC2(CCNCC2)C1	> 11.4 µM (inactive)	-6.92% (inactive)	–	4.83% (inactive)	> 46 µM (inactive)	inactive	inactive	3.78% (inactive)	18	25	6.49% (inactive)	–	–
COc1ccc(-c2nc3cnc(N4CCNCC4)nc3n(C3CC3)c2=O)cc1	> 11.4 µM (inactive)	–	6.31 µM (active)	–	> 46 µM (inactive)	inactive	inactive	0.741% (inactive)	4.22	6.87	–	–	> 9.22 µM (inactive)
O=C(Oc1ccccc1)N1CCC2(CCCN(c3ccncc3)C2)CC1	> 11.4 µM (inactive)	14.2% (inactive)	–	18.8% (inactive)	> 46 µM (inactive)	inactive	inactive	4.64% (inactive)	1.04	10.6	-80.6% (active)	–	–
Cc1ccccc1-c1cncnc1N1CCNCC1	> 11.4 µM (inactive)	-3.42% (inactive)	–	1.91% (inactive)	> 46 µM (inactive)	inactive	inactive	10.2% (inactive)	11	18.8	10.1% (inactive)	inactive	> 46 µM (inactive)
c1ccc(Nc2ncnc3ccc(-c4ccc5c(c4)OCO5)cc23)cc1	> 11.4 µM (inactive)	–	0.251 µM (active)	8.5% (inactive)	> 46 µM (inactive)	inactive	–	5.31% (inactive)	-12.2	-7.25	–	–	> 46 µM (inactive)
CCNc1ncc2ncc(=O)n(C)c2n1	> 11.4 µM (inactive)	3.09% (inactive)	–	-6.09% (inactive)	> 46 µM (inactive)	inactive	inactive	5.71% (inactive)	10.2	17.6	-4.43% (inactive)	–	> 9.22 µM (inactive)
Cc1noc(C)c1-c1nccc(N2CCNCC2)n1	> 11.4 µM (inactive)	14.5% (inactive)	–	-0.568% (inactive)	> 46 µM (inactive)	inactive	inactive	6.06% (inactive)	6.93	14.7	-5.44% (inactive)	inactive	> 46 µM (inactive)
O=c1c(-c2cc(F)cc(F)c2)nc2cnc(Oc3ccccc3)nc2n1C[C@H]1CCCO1	> 11.4 µM (inactive)	-12.8% (inactive)	–	–	> 46 µM (inactive)	inactive	inactive	-6.47% (inactive)	13.2	10.1	-1.84% (inactive)	–	> 9.22 µM (inactive)
COc1ccccc1CN1CC2(CCN(C(=O)c3cccc(F)c3)CC2)C1	> 11.4 µM (inactive)	-3.72% (inactive)	–	0.108% (inactive)	> 46 µM (inactive)	inactive	inactive	3.26% (inactive)	8.06	13.5	–	–	–
COc1ccccc1CN1CCC2(CC1)CCN(C(=O)c1cc(C(F)(F)F)cc(C(F)(F)F)c1)CC2	> 11.4 µM (inactive)	-13.2% (inactive)	–	-3.31% (inactive)	> 46 µM (inactive)	inactive	inactive	0.332% (inactive)	-5.08	1.32	–	–	–
CN(C)c1ccc(-c2ccc3ncnc(NCc4ccccc4)c3c2)cc1	> 11.4 µM (inactive)	–	0.501 µM (active)	-1.76% (inactive)	> 46 µM (inactive)	–	inactive	2.65% (inactive)	-18.1	-15.6	–	–	> 46 µM (inactive)

Reference: PubChem BioAssay (NCATS)
